Compound activity: PubChem, National Center for Advancing Translational Sciences (NCATS)
mIDH1 inhibitor – human IDH1 R132H inhibition; O75874; AID 602179; 390,000 compounds, 0.093% hits; IDH1-R132H enzyme, NADPH consumption, diaphorase/resazurin fluorescence; Potency, µM (series often up to 76.6 µM), for the others: top-dose activity change, negative = inhibition, usual class: inhibitors; further: on the % scale 0 is the no-effect control and ±100 the full control effect; nearly all actives have a fitted effect of over 65% in size
Target sequence (O75874 whole entry R132H, stated change not applied): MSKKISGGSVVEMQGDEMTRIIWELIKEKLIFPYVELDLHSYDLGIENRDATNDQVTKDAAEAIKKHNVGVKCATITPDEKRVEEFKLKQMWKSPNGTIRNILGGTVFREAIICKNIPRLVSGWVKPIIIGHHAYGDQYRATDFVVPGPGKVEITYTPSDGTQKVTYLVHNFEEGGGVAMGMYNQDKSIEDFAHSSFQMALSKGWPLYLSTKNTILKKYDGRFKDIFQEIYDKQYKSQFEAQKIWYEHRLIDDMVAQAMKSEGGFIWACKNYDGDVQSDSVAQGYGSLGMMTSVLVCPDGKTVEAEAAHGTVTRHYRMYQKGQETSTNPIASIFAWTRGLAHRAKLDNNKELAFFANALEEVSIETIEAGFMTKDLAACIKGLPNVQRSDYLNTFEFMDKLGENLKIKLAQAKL
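IDH1-R132H (0.5 ug/mL dispensed) in pH 7.5 Tris buffer was preincubated 30 min with compound, then given a substrate mix of 0.016 mM NADPH and 2 mM alpha-KG for 80 min at room temperature; remaining NADPH was read by diaphorase/resazurin fluorescence.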
Nrf2 ARE act – activators of Nrf2 (ARE) signaling; AREc32 ARE-luciferase reporter (MCF7-derived line), luminescence, 24 h; Potency, µM (highest dose often 46.1 µM), without a hit: top-dose activation, most hits filed as activators; 410,000 compounds, 0.31% hits; AID 624171; further: % of control where 0% means no effect; nearly all actives have a fitted effect of over 65% in size
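ARE-driven firefly luciferase activity in AREc32 cells measured after a 24 hr compound exposure at 37 deg C, using Steady-Glo reagent and a 30 min room-temperature hold.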
A549 tox – A549 cytotoxicity, counter-screen for Nrf2 inhibitors; A549 ARE-Fluc cells, CellTiter-Fluor viability, 18-24 h; 390,000 compounds, 0.16% hits; Potency, µM (doses to about 46 µM), without a hit: top-dose activity change, negative = cytotoxicity, usual class: inhibitors; further: on the % scale 0 is the no-effect control and ±100 the full control effect
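A549 ARE-Fluc cells in 5% FBS OPTI-MEM, 5000 cells/well, rested 2 h then exposed to compounds in concentration-response for 18-24 h at 37 °C. Viability by CellTiter-Fluor fluorescence (Ex 405/Em 525) after 30 min; luciferase luminescence (BugLite, 15 min, RT) read afterwards.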
ELG1 repair inh – ELG1-dependent DNA repair inhibition | HEK293T ELG1-luciferase reporter, luminescence, 16 h; DNA damage induced by 5-fluorouridine | Potency, µM (highest dose often 46.1 µM), without a hit: at the highest dose activity change, negative = inhibition, most hits filed as inhibitors | 330,000 compounds, 2.3% hits; further: on the % scale 0 is the no-effect control and ±100 the full control effect; nearly all actives have a fitted effect of over 55% in size
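Step one: seed 2,000 cells per well. Step two: pin-transfer compound or DMSO alongside 5-fluorouridine. Step three: incubate 16 hr, 37 °C, 5% CO2. Step four: add ONE-Glo, wait 30 min, read luminescence.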
Nrf2 inh – blocks Nrf2 signaling; A549 ARE-Fluc reporter, luciferase luminescence, 18-24 h; Potency, µM (series often up to 46 µM), inactives show at the top dose activity change, negative = inhibition, hits mostly inhibitors; 360,000 compounds, 2.1% hits; AID 504444; further: on the % scale 0 is the no-effect control and ±100 the full control effect; nearly all actives have a fitted effect of over 60% in size
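Two sequential reads on A549 ARE_Fluc cells exposed to compound for 18-24 h: a CellTiter-Fluor fluorescence read for viability, then a luciferase luminescence read for Nrf2/ARE activity.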
Starred values were filed as active, the others as inactive; ? = inconclusive; / = not tested or not shown; [ ] = another dose, or the depositor's remark. A selection: hits, their analogues and other compounds. The true share with any hit is near 3.8%. The call rests on the fitted dose curve; in most records, active means well fitted curve in the direction sought with a large enough effect; inconclusive means small, poorly fitted or top-dose-only effect, or another doubt; inactive means no such curve, though single readings can be large; an effect the other way counts as inactive or inconclusive. Potency means the concentration at half of the fitted maximal effect.

SMILES | mIDH1 inhibitor | Nrf2 ARE act | A549 tox | ELG1 repair inh | Nrf2 inh
Cc1cccc(NP(=O)(Oc2ccccc2)Oc2ccccc2)c1C | 0% | 2% | -3% | ? | -8%
O=C(c1ccccc1)C(CN1CCCC1)c1ccccc1 (stereo unspecified) | -4% | ? | -11% | 18µM* | ?
Fc1ccc(-c2nc3c(-c4ccc(F)cc4)cnn3cc2CCN2CCOCC2)cc1 | -1% | 4% | 0% | ? | ?
COC(=O)C1=C(c2ccccc2OCc2ccccc2)C[C@@H]2CC[C@H]1N2C(=O)NCc1ccc(F)cc1 | -14% | -1% | ? | -23% | 23µM*
CCc1nn2c(=O)cc(N3CCN(C)CC3)nc2s1 | / | / | -2% | / | 8%
CN(C)c1nc(OCc2ccccc2)c2ncc(=O)[nH]c2n1 | -8% | 0% | -21% | / | ?
Cn1c(-c2ccccc2)c(P(=S)(c2ccccc2)c2ccccc2)c2ccccc21 | / | / | -1% | / | 13%
COc1cc(OC)cc(-c2sc3ccc(OC)cc3c2-c2ccc(OCCN3CCOCC3)cc2)c1 | -10% | 8% | 9% | 6.5µM* | ?
CN(C(=O)CSc1nc2ccc(NC(=O)COc3ccc(Cl)cc3)cc2s1)c1ccccc1 | -3% | 2% | -18% | / | 15µM*
Cc1ccc(NC(=O)c2cc(S(=O)(=O)N3CCOCC3)c(Cl)cc2Cl)cc1 | / | 4% | 1% | / | ?
CCOc1ccc(NCc2cccn2-c2nnc(N3CCC(C(=O)NCc4ccc(C)cc4)CC3)s2)cc1 | / | 0% | -11% | / | ?
CN1CCN(c2ccc([N+](=O)[O-])c3no[n+]([O-])c23)CC1 | 15% | -3% | 23µM* | 3.3µM* | ?
CC(=O)[C@H]1CC[C@H]2[C@@H]3CC[C@H]4C[C@H](O)CC[C@]4(C)[C@H]3C(=O)C[C@]12C | 4% | 0% | 1% | -7% | -25%
CCCOC(=O)c1c(C)oc2c1cc(NS(=O)(=O)c1ccc(OCC)cc1)c1ccccc12 | 4% | 3% | -2% | / | ?
COc1cc2c(ccc3c4cc(OC)c(OC)cc4c[n+](C)c23)cc1O | 7% | 5% | -11% | / | ?
COC(=O)C1=C(c2ccc(F)cc2OCc2ccccc2)C[C@@H]2CC[C@H]1N2C(=O)NCc1ccc(F)cc1 | 5% | 0% | -15% | ? | ?
O=C(CSc1nnc(NC(=O)c2cc(Br)ccc2Cl)s1)NCC1CCCO1 (stereo unspecified) | -9% | ? | -10% | -8% | -7%
CCOC(=O)C1(CCc2ccccc2)CCN(Cc2csc(C(C)=O)c2)CC1 | 3% | 16% | ? | -18% | 15µM*
O=C(CN1CCN(S(=O)(=O)c2cc(Br)ccc2Br)CC1)NCc1ccccc1Cl | 2% | 3% | -15% | / | ?
Cc1cc(-c2nc3ncccc3o2)ccc1NC(=O)c1ccccc1Br | 0% | 0% | -24% | / | ?
O=C1NC(=O)N(Cc2ccccc2)C(=O)/C1=C\C=C\c1ccco1 | ? | ? | ? | ? | 26µM*
Cc1ccc(C)c(N2CCN(C(=O)C3CCCN(S(=O)(=O)c4cccc5nsnc45)C3)CC2)c1 (stereo unspecified) | -8% | 0% | -7% | / | 16µM*
CC[n+]1c(SC)ccc2cc(OC)ccc21 | -4% | 0% | ? | 19% | 18µM*
C=C1C(=O)O[C@H]2[C@H]1[C@H](OC(=O)CC(=O)O[C@@H]1C[C@@H](C)[C@@H]3C=CC(=O)[C@@]3(C)[C@H]3OC(=O)C(=C)[C@H]13)C[C@@H](C)[C@H]1C=CC(=O)[C@]12C | 13% | ? | -6% | ? | 9%
Cc1ccccc1NP(=O)(Oc1ccccc1F)Oc1ccccc1F | 0% | 0% | -19% | 23µM* | -18%
SMILES | mIDH1 inhibitor | Nrf2 ARE act | A549 tox | ELG1 repair inh | Nrf2 inh
C=CCn1c(O)c(C(C)=NC(C)c2ccccc2)c(=O)[nH]c1=O (stereo unspecified) | -1% | 9% | 12% | ? | -14%
Cc1cc(=O)oc2cc(OCC(=O)N3CCN(Cc4ccc5c(c4)OCO5)CC3)ccc12 | 6% | 0% | 0% | 6.5µM* | -13%
COc1ccc(C(=O)OC2CC3CCC(C2)[N+]3(C)[O-])cc1OC (stereo unspecified) | 0% | -1% | 3% | -1% | 1%
CC1(C)CC2CC(C)(CN2S(=O)(=O)c2cccc(C(=O)OCC(=O)NC(N)=O)c2)C1 (stereo unspecified) | 1% | -1% | -1% | ? | 1%
C=C1C(=O)O[C@H]2C[C@@H](C)[C@@H]3C=CC(=O)[C@@]3(C)C[C@H]12 | 2% | -3% | ? | ? | 21µM*
COC(=O)C1=C(c2ccc(F)cc2OCc2ccccc2)C[C@@H]2CC[C@H]1N2C(=O)NCCCc1ccccc1 | -8% | -1% | -17% | ? | 16µM*
C=C(C=O)C[C@@H]1C[C@H](O)C2OC3C[C@]4(C)OC5/C=C\CC6OC7C(CC=CCC6OC5CCCC4OC3CC2O1)OC1CC2OC3CC(=O)OC3C[C@@H](C)C[C@@]2(C)OC1C[C@@H]7C (stereo partly specified) | 5%[38.3 µM] | 0% | 8% | 4.1µM* | 3%
CNc1ccc2oc(C[C@H]3O[C@@]4(CC[C@H]3C)O[C@H]([C@H](C)C(=O)c3ccc[nH]3)[C@H](C)C[C@H]4C)nc2c1C(=O)O | -11% | -3% | 3.7µM* | 5.8µM* | 1.2µM*
COc1ccc(Cc2nccc3cc(OC)c(OC)cc23)cc1OC | 8% | 7% | 2% | -12% | 15µM*
CC(=O)OC1CCC2(C)C(CCC3C4CC(N5CC5)C(C(C)=O)C4(C)CC(=O)C32)C1 (stereo unspecified) | 11% | 16% | 15µM* | / | 8%
COC(=O)C1=C(c2ccc(F)cc2OCc2ccccc2)C[C@@H]2CC[C@H]1N2C(=O)NCc1ccc(C)cc1 | 2% | 0% | ? | ? | 15µM*
O=C(Cc1c(O)c2ccccc2oc1=O)c1ccc(F)cc1 | -5% | 10% | 0% | ? | 2%
CCOc1ccc2nc(N3CCC(C(=O)Nc4ccc(Br)cc4F)CC3)sc2c1 | -11% | -1% | 2% | / | ?
CCN(CCCl)c1cc(CN(C)C)cc(NC(=O)c2ccc(C(=O)Nc3cc(CN(C)C)cc(N(CC)CCCl)c3)cc2)c1 | 0% | -3% | 13µM* | / | 2.9µM*
